Inconclusive results are not listed. Active and inactive are the calls of the source. Unless noted, the call rests on the fitted dose curve; in most records, active means well fitted curve in the direction sought with a large enough effect in the repeat runs; inconclusive means weak or mixed curves; inactive means no such curve, though single readings can be large; an effect the other way counts as inactive or inconclusive.

Experiment [1] can be described thus: qHTS assay to identify aromatase inhibitors - cell viability counter screen (AID 743084;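 further: cells stimulated with testosterone during compound exposure; nearly all actives have a fitted effect of over 55% in size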). (Quantitative high-throughput screening tests each substance at several concentrations.)
Experiment [2] can be described thus: qHTS assay to identify small molecule that activate the aryl hydrocarbon receptor (AhR) signaling pathway - cell viability counter screen (AID 743086).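 Further: HepG2 liver cells carrying the AhR DRE luciferase reporter; series mostly up to about 70 µM; nearly all actives have a fitted effect of over 45% in size.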 In outline:
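HepG2-AhR-luc (HG2L7.5c1) cells, 4000/well, treated 24 h at 37 C with compound; viability measured as CellTiter-Fluor fluorescence after 30 min in the same wells as the luciferase read.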

In experiment [3] the target is Peroxisome proliferator-activated receptor gamma (Homo sapiens) (UniProt P37231). The experiment can be described thus: qHTS assay to identify small molecule agonists of the peroxisome proliferator-activated receptor gamma (PPARg) signaling pathway (AID 743094; active means well fitted activation curve with a large enough effect in the signal ratio in the repeat runs, not every such curve was filed as active; the % refers to the signal ratio). In outline: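 Compounds dissolved in DMSO were added to PPARg UAS-bla HEK293H cells for 17 h at 37C, and reporter expression was quantified by fluorescence intensity after 1 h with LiveBLAzer B/G FRET substrate.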

Experiment [4] has the same target. Nature of the experiment: qHTS assay to identify small molecule antagonists of the peroxisome proliferator-activated receptor gamma (PPARg) signaling pathway (AID 743191; calls by dose curve; further: nearly all actives have a fitted effect of over 30% in size; further: potency means the concentration at half of the fitted maximal effect). In outline:
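GeneBLAzer PPARg UAS-bla HEK293H cells, 5 h post-plating, exposed to compounds 17 h at 37C. LiveBLAzer B/G FRET substrate added for 1 h at room temperature; beta-lactamase reporter read by fluorescence intensity.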

The nature of experiment [5]: qHTS assay to identify small molecule antagonists of the peroxisome proliferator-activated receptor gamma (PPARg) signaling pathway - cell viability counter screen (AID 743194). Further: nearly all actives have a fitted effect of over 55% in size. Particulars: Potency: co-treated with 50 nM rosiglitazone. In outline:
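Cytotoxicity counter screen in PPARg-bla HEK293H cells, same wells as reporter assay. Compounds plus 50 nM rosiglitazone (final) for 17 h at 37 C, then viability read by CellTiter-Glo luminescence.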

A short description of experiment [6]: qHTS assay for small molecule agonists of the antioxidant response element (ARE) signaling pathway (AID 743202; active means well fitted activation curve with a large enough effect in the signal ratio in the repeat runs, not every such curve was filed as active; the % refers to the signal ratio; further: potency means the concentration at half of the fitted maximal effect). In outline: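 ARE-bla HepG2 cells (beta-lactamase reporter under the antioxidant response element), plated 5 hours, then exposed to compounds 16 hours at 37 C. LiveBLAzer B/G FRET substrate added for 2 hours at room temperature; fluorescence intensity read.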

Experiment [7] is described as follows: qHTS assay for small molecule agonists of the antioxidant response element (ARE) signaling pathway - cell viability counter screen (AID 743203; calls by dose curve; further: nearly all actives have a fitted effect of over 55% in size). In outline: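 Following 16 hrs of compound treatment at 37C, HepG2 cells with an ARE-controlled beta-lactamase gene were lysed with CellTiter-Glo. Luminescence was read after 30 min at room temperature.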
Experiment [8] is described as follows: qHTS assay for small molecule activators of the heat shock response signaling pathway - cell viability counter screen (AID 743209). Further: nearly all actives have a fitted effect of over 50% in size. In outline:
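Readout: CellTiter-Glo luminescence, 30 min at room temperature. System: HSE-bla HeLa cells, 1500/well, plated overnight. Treatment: compounds in DMSO, 5 h at 37 C.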

The nature of experiment [9]: qHTS assay to identify small molecule agonists of the peroxisome proliferator-activated receptor delta (PPARd) signaling pathway - cell viability counter screen (AID 743211). Further: nearly all actives have a fitted effect of over 55% in size. In outline: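 Luminescent ATP viability assay (CellTiter-Glo, 30 min RT) in UAS-bla HEK293H cells carrying the PPAR delta reporter construct, 3000 cells/well, after a 17 h compound treatment at 37 C.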

The target of experiment [10] is Peroxisome proliferator-activated receptor delta (Homo sapiens) (UniProt Q03181). The experiment can be described thus: qHTS assay to identify small molecule agonists of the peroxisome proliferator-activated receptor delta (PPARd) signaling pathway (AID 743212; calls by dose curve). In outline:
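GeneBLAzer UAS-bla HEK293H cells carrying a PPARδ construct were exposed to compounds at 37 °C. Beta-lactamase activity was read by FRET fluorescence after 2 h at room temperature with LiveBLAzer B/G substrate.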

Experiment [11] is described as follows: qHTS assay to identify small molecule antagonists of the peroxisome proliferator-activated receptor delta (PPARd) signaling pathway - cell viability counter screen (AID 743213). Further: nearly all actives have a fitted effect of over 50% in size. In outline:
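CellTiter-Glo was added to PPARd-bla HEK293H wells following 17 h compound treatment in the presence of 300 nM L165041. Luminescence was recorded after 30 min at room temperature.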

Experiment [12] addresses Peroxisome proliferator-activated receptor delta (Homo sapiens) (UniProt Q03181). The experiment can be described thus: qHTS assay to identify small molecule antagonists of the peroxisome proliferator-activated receptor delta (PPARd) signaling pathway (AID 743215; active means well fitted inhibition curve with a large enough effect in the signal ratio in the repeat runs, not every such curve was filed as active; the % refers to the signal ratio;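 further: cells stimulated with agonist L165041 at 300 nM final during compound exposure; series mostly up to about 62 µM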). In outline:
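HEK293H UAS-bla, PPARd; agonist L165041 300 nM final with cpd in DMSO; 37 C 17 h; FRET substrate, RT 2 h; fluorescence intensity.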

For experiment [13], the target named is Bile acid receptor (Homo sapiens) (UniProt Q96RI1). Nature of the experiment: qHTS assay to identify small molecule antagonists of the farnesoid-X-receptor (FXR) signaling pathway (AID 743217; active means well fitted inhibition curve with a large enough effect in the signal ratio in the repeat runs, not every such curve was filed as active; the % refers to the signal ratio). In outline:
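GeneBLAzer FXR-UAS-bla HEK 293T, CDCA-stimulated (50 uM final). Compound treatment 16 h, 37 °C. Detection: beta-lactamase cleavage of B/G FRET substrate, fluorescence.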

Experiment [14] is described as follows: qHTS assay to identify small molecule agonists of the farnesoid-X-receptor (FXR) signaling pathway - cell viability counter screen (AID 743218). Further: nearly all actives have a fitted effect of over 45% in size. In outline:
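Parallel cytotoxicity test: compound-treated (16 h, 37 C) HEK 293T FXR-bla reporter cells were lysed with CellTiter-Glo and luminescence recorded.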

Experiment [15] addresses Bile acid receptor (Homo sapiens) (UniProt Q96RI1). Nature of the experiment: qHTS assay to identify small molecule agonists of the farnesoid-X-receptor (FXR) signaling pathway (AID 743220; active means well fitted activation curve with a large enough effect in the signal ratio in the repeat runs, not every such curve was filed as active; the % refers to the signal ratio). In outline: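 Beta-lactamase reporter under UAS control in GeneBLAzer FXR HEK 293T cells (5000/well) measured with LiveBLAzer FRET substrate after 2 h at room temperature. Compound exposure lasted 16 h at 37C.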

The nature of experiment [16]: qHTS assay to identify small molecule antagonists of the farnesoid-X-receptor (FXR) signaling pathway - cell viability counter screen (AID 743221; active means well fitted cell-killing curve with a large enough effect in the repeat runs, not every such curve was filed as active; further: nearly all actives have a fitted effect of over 50% in size). In outline: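 In GeneBLAzer FXR-UAS-bla HEK 293T cells stimulated with 50 uM chenodeoxycholic acid (final), compounds acted for 16 h at 37 C. Viability was assessed afterwards by CellTiter-Glo luminescence.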
Experiment [17] is described as follows: qHTS assay for small molecule activators of the heat shock response signaling pathway (AID 743210; active means well fitted activation curve with a large enough effect in the signal ratio in the repeat runs, with a control signal flat, not every such curve was filed as active; the % refers to the signal ratio; further: series mostly up to about 63 µM). In outline: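 HSE-bla HeLa cells (beta-lactamase reporter under heat shock response elements), plated overnight, then exposed to compounds 5 h at 37 C; LiveBLAzer B/G FRET substrate added, 2.5 h at room temperature, fluorescence intensity read.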
For experiment [18], the target named is Vitamin D3 receptor (Homo sapiens) (UniProt P11473). Nature of the experiment: qHTS assay to identify small molecule agonists of the vitamin D receptor (VDR) signaling pathway (AID 743222; calls by dose curve). In outline:
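In VDR-bla cells, compound-induced beta-lactamase expression is quantified by FRET substrate fluorescence. Treatment lasts 16 h at 37C; substrate develops 2 h at room temperature.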

Experiment [19] has the same target. Nature of the experiment: qHTS assay to identify small molecule antagonists of the vitamin D receptor (VDR) signaling pathway (AID 743223; active means well fitted inhibition curve with a large enough effect in the signal ratio in the repeat runs, not every such curve was filed as active; the % refers to the signal ratio). In outline:
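Agonist 1alpha,25-dihydroxyvitamin D3 (3 nM in well) was added with each compound to VDR-bla cells preincubated 4 h. Cells stood 16 h at 37C, then FRET substrate 2 h at room temperature; fluorescence intensity recorded.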

The target in experiment [20] is Aryl hydrocarbon receptor (Homo sapiens) (UniProt P35869). The experiment can be described thus: qHTS assay to identify small molecule that activate the aryl hydrocarbon receptor (AhR) signaling pathway (AID 743085).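 Further: HG2L7.5c1 human HepG2 liver cells with stably integrated DRE-driven firefly reporter; series mostly up to about 70 µM; nearly all actives have a fitted effect of over 15% in size.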 In outline: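 24 h compound exposure, 37C, HepG2-derived HG2L7.5c1 cells with DRE-responsive luciferase. Readouts: fluorescence viability, then luminescence at room temperature after 30 min.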
Chain of Aryl hydrocarbon receptor (Homo sapiens) (P35869 whole entry, looked up): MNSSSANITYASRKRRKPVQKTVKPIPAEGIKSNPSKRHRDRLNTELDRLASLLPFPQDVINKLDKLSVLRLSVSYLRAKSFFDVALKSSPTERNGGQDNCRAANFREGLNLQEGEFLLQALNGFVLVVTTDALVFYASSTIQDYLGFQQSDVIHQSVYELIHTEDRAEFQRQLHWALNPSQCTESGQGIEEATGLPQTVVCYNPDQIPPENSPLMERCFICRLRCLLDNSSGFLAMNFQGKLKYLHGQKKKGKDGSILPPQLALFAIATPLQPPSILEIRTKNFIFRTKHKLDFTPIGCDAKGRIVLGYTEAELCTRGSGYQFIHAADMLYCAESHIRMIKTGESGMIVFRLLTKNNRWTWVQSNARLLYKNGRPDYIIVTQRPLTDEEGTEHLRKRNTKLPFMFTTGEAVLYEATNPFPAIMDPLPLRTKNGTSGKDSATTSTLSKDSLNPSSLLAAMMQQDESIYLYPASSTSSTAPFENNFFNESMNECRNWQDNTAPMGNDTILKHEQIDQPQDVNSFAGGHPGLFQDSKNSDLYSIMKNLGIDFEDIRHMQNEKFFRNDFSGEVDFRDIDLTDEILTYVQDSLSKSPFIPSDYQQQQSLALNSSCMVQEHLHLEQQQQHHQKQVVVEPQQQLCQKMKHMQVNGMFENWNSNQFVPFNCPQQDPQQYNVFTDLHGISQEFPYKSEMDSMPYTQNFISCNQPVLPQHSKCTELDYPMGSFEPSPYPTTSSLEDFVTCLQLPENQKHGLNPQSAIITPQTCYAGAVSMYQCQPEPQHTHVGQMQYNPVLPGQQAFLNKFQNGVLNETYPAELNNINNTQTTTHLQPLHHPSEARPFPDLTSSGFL

Chain of Peroxisome proliferator-activated receptor delta (Homo sapiens) (Q03181 whole entry, looked up): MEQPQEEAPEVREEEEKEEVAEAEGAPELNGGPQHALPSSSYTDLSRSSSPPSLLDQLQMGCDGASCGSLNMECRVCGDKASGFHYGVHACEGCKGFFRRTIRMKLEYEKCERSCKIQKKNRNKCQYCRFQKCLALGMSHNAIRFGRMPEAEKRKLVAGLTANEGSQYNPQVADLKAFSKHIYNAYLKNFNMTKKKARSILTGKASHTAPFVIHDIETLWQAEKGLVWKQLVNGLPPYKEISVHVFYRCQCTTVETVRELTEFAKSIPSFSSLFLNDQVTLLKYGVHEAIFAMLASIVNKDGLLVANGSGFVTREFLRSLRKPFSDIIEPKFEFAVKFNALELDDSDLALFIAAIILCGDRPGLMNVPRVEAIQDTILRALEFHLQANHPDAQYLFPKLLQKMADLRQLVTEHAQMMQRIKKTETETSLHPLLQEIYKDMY
Chain of Peroxisome proliferator-activated receptor gamma (Homo sapiens) (P37231 whole entry, looked up): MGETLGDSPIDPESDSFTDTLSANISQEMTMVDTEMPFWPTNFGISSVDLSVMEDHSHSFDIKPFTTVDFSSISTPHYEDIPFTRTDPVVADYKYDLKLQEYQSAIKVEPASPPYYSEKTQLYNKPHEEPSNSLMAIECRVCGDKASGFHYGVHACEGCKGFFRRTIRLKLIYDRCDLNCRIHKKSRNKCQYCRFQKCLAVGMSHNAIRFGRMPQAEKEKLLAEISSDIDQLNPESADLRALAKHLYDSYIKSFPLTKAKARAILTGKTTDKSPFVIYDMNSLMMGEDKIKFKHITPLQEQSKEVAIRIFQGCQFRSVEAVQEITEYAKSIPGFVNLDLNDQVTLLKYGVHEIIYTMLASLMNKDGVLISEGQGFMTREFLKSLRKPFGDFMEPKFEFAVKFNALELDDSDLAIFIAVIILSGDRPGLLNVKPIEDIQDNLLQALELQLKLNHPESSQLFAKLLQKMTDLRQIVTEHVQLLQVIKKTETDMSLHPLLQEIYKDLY
Chain of Vitamin D3 receptor (Homo sapiens) (P11473 whole entry, looked up): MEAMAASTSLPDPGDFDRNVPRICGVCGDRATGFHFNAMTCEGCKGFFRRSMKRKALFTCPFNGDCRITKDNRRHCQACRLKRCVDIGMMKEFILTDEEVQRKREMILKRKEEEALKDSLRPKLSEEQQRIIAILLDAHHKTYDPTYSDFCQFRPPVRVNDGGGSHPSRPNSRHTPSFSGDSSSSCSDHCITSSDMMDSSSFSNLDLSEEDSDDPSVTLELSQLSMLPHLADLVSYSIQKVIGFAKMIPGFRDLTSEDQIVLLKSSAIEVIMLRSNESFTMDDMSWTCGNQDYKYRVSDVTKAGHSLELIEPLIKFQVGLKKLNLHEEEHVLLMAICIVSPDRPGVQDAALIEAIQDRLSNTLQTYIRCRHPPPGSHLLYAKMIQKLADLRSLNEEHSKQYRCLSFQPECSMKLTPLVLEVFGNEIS
Chain of Bile acid receptor (Homo sapiens) (Q96RI1 whole entry, looked up): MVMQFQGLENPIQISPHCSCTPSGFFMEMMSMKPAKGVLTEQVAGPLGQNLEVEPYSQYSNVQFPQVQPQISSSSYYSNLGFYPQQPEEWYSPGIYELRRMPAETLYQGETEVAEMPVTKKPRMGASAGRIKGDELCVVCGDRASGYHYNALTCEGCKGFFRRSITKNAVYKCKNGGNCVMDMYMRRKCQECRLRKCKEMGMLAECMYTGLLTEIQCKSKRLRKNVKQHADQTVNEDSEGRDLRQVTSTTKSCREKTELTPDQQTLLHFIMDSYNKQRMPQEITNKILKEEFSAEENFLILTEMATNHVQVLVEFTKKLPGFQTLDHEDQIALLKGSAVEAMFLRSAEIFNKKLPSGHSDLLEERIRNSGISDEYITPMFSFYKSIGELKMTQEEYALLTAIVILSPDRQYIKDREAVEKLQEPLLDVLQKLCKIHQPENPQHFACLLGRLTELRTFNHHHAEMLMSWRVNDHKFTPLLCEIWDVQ

`CC(Cl)C(C)Cl` (centres undefined): the Potency entry in experiment [1], in experiment [2], in experiment [3], in [4], in [5] and in [6] was “inactive” each time. Also, the Potency entry in experiment [7], in [8], in [9], in [11], in [12] and in experiment [13] was “inactive” in each case. Also, the Potency result in experiment [14] and in [16] was “inactive” each time. Further, the outcome in experiment [10] and in [15] was inactive.
With `NNC(=O)c1cccnc1`, the Potency result in experiment [1], in [2], in experiment [3], in [4], in experiment [5] and in [6] was “inactive” throughout. The Potency entry in experiment [7], in experiment [8], in [9], in [11], in [12] and in [13] was “inactive” each time. Also, in experiment [16], the Potency entry is “inactive”. Moreover, the outcome in [17], in experiment [10], in experiment [15], in experiment [18] and in experiment [19] was inactive.
As to `CCCC(Cn1cncn1)c1ccc(Cl)cc1Cl` (centres undefined), the Potency result in [1], in experiment [20], in [7], in [11], in [12] and in experiment [14] was “inactive” each time. Moreover, in [16], the Potency entry is “inactive”. For the same molecule, the outcome in experiment [17], in [10], in experiment [15] and in [18] was inactive.
For the molecule `Cl/C=C\Cl`, the Potency result in experiment [1], in experiment [2], in [5], in experiment [7], in experiment [8] and in experiment [9] was “inactive” in each case. Also, the Potency entry in [11], in experiment [12] and in experiment [16] was “inactive” each time. The molecule was classed as inactive in experiment [10] and in experiment [18].
With `CNP(=O)(OC)Oc1ccc(C(C)(C)C)cc1Cl` (centres undefined), the Potency entry in experiment [1], in experiment [2], in experiment [7], in experiment [8], in experiment [9] and in experiment [11] was “inactive” throughout. Also, the Potency entry in [12], in experiment [14] and in experiment [16] was “inactive” each time. Also, the Potency in experiment [4] is 43.6 µM (active); in [6], 54.5 µM (active). Moreover, the result in [17], in experiment [10], in experiment [18] and in experiment [19] was inactive.
Take `Oc1ccc(Cl)c(Cl)c1Cl`: the Potency entry in experiment [1], in experiment [2], in experiment [3], in experiment [5], in experiment [7] and in [8] was “inactive” each time. Moreover, the Potency result in experiment [9], in [11], in experiment [12] and in [16] was “inactive” throughout. For the same molecule, the outcome in experiment [17], in experiment [10], in experiment [15], in experiment [18] and in experiment [19] was inactive.
For the molecule `BrCCCCBr`, the Potency entry in experiment [1], in [2], in experiment [3], in [5], in experiment [7] and in experiment [8] was “inactive” throughout. Further, the Potency entry in [9], in experiment [14] and in experiment [16] was “inactive” each time. The outcome in experiment [17] was inactive.
For `CCOP(=S)(Oc1ccc([N+](=O)[O-])cc1)c1ccccc1` (centres undefined), the Potency entry in experiment [1], in experiment [2], in experiment [5], in experiment [7], in [8] and in experiment [9] was “inactive” in each case. Further, the Potency result in experiment [11] and in experiment [16] was “inactive” in each case. The call in experiment [10], in experiment [18] and in experiment [19] was inactive.
In the case of `c1ccc(CN2CCNCC2)cc1`, the Potency entry in experiment [1], in experiment [2], in experiment [5], in [6], in experiment [7] and in experiment [8] was “inactive” each time. The Potency entry in [9], in experiment [11], in experiment [12] and in [16] was “inactive” throughout. Moreover, the outcome in experiment [10], in experiment [18] and in [19] was inactive.
`CN1C(=O)C(O)N=C(c2ccccc2)c2cc(Cl)ccc21` (centres undefined): the Potency entry in experiment [1], in [2], in experiment [5], in [7], in [8] and in experiment [9] was “inactive” throughout. Further, the Potency result in experiment [14] and in experiment [16] was “inactive” each time. For the same molecule, in [10], the molecule was called inactive.

(Values after PubChem BioAssay (Tox21).)
